Several values for one entry are separate records, joined by “and”; a condition that tells them apart may be missing. Equal entries are not always repeated. A structure can be active in one record and inactive in another. Activity calls are given as the source filed them. Unless noted, calls come from the whole dose curve; as a rule, active = well fitted curve in the direction sought with a large enough effect in the repeat runs; inconclusive = weak or mixed curves; inactive = no such curve, though single readings can be large; an effect the other way counts as inactive or inconclusive.
Experiments:
[1] = qHTS assay for small molecule agonists of the p53 signaling pathway (AID 651631; calls by dose curve; note: nearly all actives have a fitted effect of over 15% in size; note: potency is the fitted concentration of half-maximal effect)
Outline: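 Readout was fluorescence from the LiveBLAzer FRET substrate, applied for 2 h at room temperature after 16 h compound exposure at 37 °C. Cells were the p53RE-bla HCT-116 line, with beta-lactamase driven by p53 response elements.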

[2] = qHTS assay for small molecules that induce genotoxicity in human embryonic kidney cells expressing luciferase-tagged ATAD5 (AID 651632); note: nearly all actives have a fitted effect of over 15% in size; note: potency is the fitted concentration of half-maximal effect
Outline: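 Concentration-response screen for ATAD5 upregulation in HEK293T luciferase reporter cells; 16 hr treatment at 37C, then luminescence after 30 min with Amplite at room temperature.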

[3] = qHTS assay for small molecule agonists of the p53 signaling pathway - cell viability (AID 651633; calls by dose curve; note: nearly all actives have a fitted effect of over 30% in size; note: potency is the fitted concentration of half-maximal effect)
Outline: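 p53RE-bla cells, seeded at 4,000 per well and rested 5 h at 37 C/5% CO2, received compounds in DMSO for 16 h at 37 C. CellTiter-Glo was then added, and luminescence was read after 30 min at room temperature to gauge cytotoxicity.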

[4] = qHTS assay for small molecules that induce genotoxicity in human embryonic kidney cells expressing luciferase-tagged ATAD5 - cell viability (AID 651634; calls by dose curve; note: nearly all actives have a fitted effect of over 25% in size; note: potency is the fitted concentration of half-maximal effect)
Outline: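 15.5 hr compound or vehicle exposure of HEK293T cells expressing luciferase-tagged ATAD5 at 37C; live-cell protease activity is read by fluorescence after 30 min of CellTiter-Fluor.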

[5] = qHTS assay for small molecule disruptors of the mitochondrial membrane potential (AID 720635); note: potency is the fitted concentration of half-maximal effect
Outline: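 HepG2 cells (2,000/well) attached overnight at 37C, then took compound for 1 hr at 37C, 5% CO2. Mito-MPS dye was added for 30 min; fluorescence was read at 490/535 nm (monomers) and 540/590 nm (aggregates).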

[6] = qHTS assay to test for compound auto fluorescence at 590 nm (red) in HepG2 cells (AID 720674); note: potency is the fitted concentration of half-maximal effect
Outline: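 Intrinsic compound fluorescence in the red window (Ex/Em 540/590 nm) is measured in attached HepG2 cells exposed for 1 hr, DMSO vehicle as baseline, benchmarked to Rose Bengal sodium.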

[7] = qHTS assay to test for compound auto fluorescence at 535 nm (green) in HepG2 cells (AID 720675)
[8] = qHTS assay to test for compound auto fluorescence at 460 nm (blue) in HEK293 cells (AID 720678); note: potency is the fitted concentration of half-maximal effect
Outline: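 HEK293 cells (2,000 per well, medium with 10% dialyzed FBS) attached for 4-5 hr at 37C, then received compound and stood overnight at 37C, 5% CO2. Blue fluorescence was read at Ex/Em 405/460 nm and expressed relative to triamterene.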

[9] = qHTS assay to test for compound auto fluorescence at 590 nm (red) in HEK293 cells (AID 720679); note: potency is the fitted concentration of half-maximal effect
Outline: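 HEK293 cells (2,000/well, medium with 10% dialyzed FBS) attached for 4-5 hr at 37C, received 23 nL compound and were incubated overnight at 37C, 5% CO2. Red fluorescence was then read at 540/590nm Ex/Em, referenced to Rose Bengal sodium.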

[10] = qHTS assay to test for compound auto fluorescence at 535 nm (green) in HEK293 cells (AID 720680)
[11] = qHTS assay to test for compound auto fluorescence at 460 nm (blue) in HEK293 cell free culture (AID 720681); note: potency is the fitted concentration of half-maximal effect
Outline: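 Test compounds were pinned into cell-free culture medium (DMEM with 10% FBS) and fluorescence was read directly at Ex/Em 405/460 nm. Signals were expressed as fluorescence equivalents of triamterene, with DMSO vehicle as control.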

[12] = qHTS assay to test for compound auto fluorescence at 535 nm (green) in HEK293 cell free culture (AID 720682)
Outline: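 Compounds were pin-transferred into cell-free DMEM with 10% FBS, and green fluorescence was read at excitation 485 nm and emission 535 nm. Intensities were expressed as fluorescein-equivalent values.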

[13] = qHTS assay to test for compound auto fluorescence at 590 nm (red) in HEK293 cell free culture (AID 720683); note: potency is the fitted concentration of half-maximal effect
Outline: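 Tox21 10K library compounds were pinned into cell-free DMEM with 10% FBS and fluorescence was read at excitation 540 nm. Activity is expressed as Rose Bengal sodium equivalency.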

[14] = qHTS assay to test for compound auto fluorescence at 590 nm (red) in HepG2 cell free culture (AID 720684); note: potency is the fitted concentration of half-maximal effect
Outline: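 Ex 540 / Em 590 nm read of compound in cell-free MEM (10% FBS). Rose Bengal sodium reference.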

[15] = qHTS assay to test for compound auto fluorescence at 460 nm (blue) in HepG2 cell free culture (AID 720685); note: potency is the fitted concentration of half-maximal effect
Outline: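 Cell-free plates of MEM plus 10% FBS received 23 nL compound or DMSO vehicle; blue-channel (405/460 nm) intensity scored against triamterene as reference fluorophore.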

[16] = qHTS assay to test for compound auto fluorescence at 535 nm (green) in HepG2 cell free culture (AID 720686)
[17] = qHTS assay to test for compound auto fluorescence at 460 nm (blue) in HepG2 cells (AID 720687); note: potency is the fitted concentration of half-maximal effect
Outline: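 Cells (2,000/well in MEM with 10% FBS) attached overnight at 37 C, then were exposed to compound or DMSO for 1 hr at 37 C, 5% CO2. Fluorescence read at Ex/Em 405/460 nm, expressed as triamterene-equivalent signal.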

[18] = qHTS assay for small molecule disruptors of the mitochondrial membrane potential - cell viability (AID 720634; calls by dose curve;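 note: human HepG2 liver cancer cells; nearly all actives have a fitted effect of over 20% in size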)
Outline: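 In this qHTS format, HepG2 cells plated overnight were pinned with compound, incubated 1 hr, and assayed for ATP luminescence with CellTiter-Glo after m-MPI dye addition.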

[19] = biological target: Glucocorticoid receptor (Homo sapiens) (UniProt P04150); assay: qHTS assay to identify small molecule agonists of the glucocorticoid receptor (GR) signaling pathway (AID 720691; active = well fitted activation curve with a large enough effect in the signal ratio in the repeat runs, not every such curve was filed as active; inconclusive = weak or mixed curves, or effect the other way; inactive = no such curve, though single readings can be large or run the other way; the % refers to the signal ratio; note: potency is the fitted concentration of half-maximal effect); details: GR-bla HeLa, beta-lactamase reporter ratio, 18 h
Outline: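 Measures GR pathway activation through a GRE-beta-lactamase reporter stably integrated in HeLa cells, with 18 h compound treatment at 37 C and fluorescence detection using a FRET substrate.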

[20] = biological target: Glucocorticoid receptor (Homo sapiens) (UniProt P04150); assay: qHTS assay to identify small molecule antagonists of the glucocorticoid receptor (GR) signaling pathway (AID 720692; active = well fitted inhibition curve with a large enough effect in the signal ratio in the repeat runs, not every such curve was filed as active; inconclusive = weak or mixed curves, or effect the other way; inactive = no such curve, though single readings can be large or run the other way; the % refers to the signal ratio; note: potency is the fitted concentration of half-maximal effect)
Outline: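 Tox21 10K library screened in concentration-response for blockade of dexamethasone (5 nM final)-induced GRE-bla reporter activity in HeLa cells; 18 h treatment, fluorescence read.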

[21] = activation: at 62.4 µM (top of the series)
% is set by controls: 0 for no effect and ±100 for the full control effect; tags give direction and shape of the fitted curve or compound fluorescence and quenching.

Sequence of Glucocorticoid receptor (Homo sapiens) (P04150 whole entry, looked up): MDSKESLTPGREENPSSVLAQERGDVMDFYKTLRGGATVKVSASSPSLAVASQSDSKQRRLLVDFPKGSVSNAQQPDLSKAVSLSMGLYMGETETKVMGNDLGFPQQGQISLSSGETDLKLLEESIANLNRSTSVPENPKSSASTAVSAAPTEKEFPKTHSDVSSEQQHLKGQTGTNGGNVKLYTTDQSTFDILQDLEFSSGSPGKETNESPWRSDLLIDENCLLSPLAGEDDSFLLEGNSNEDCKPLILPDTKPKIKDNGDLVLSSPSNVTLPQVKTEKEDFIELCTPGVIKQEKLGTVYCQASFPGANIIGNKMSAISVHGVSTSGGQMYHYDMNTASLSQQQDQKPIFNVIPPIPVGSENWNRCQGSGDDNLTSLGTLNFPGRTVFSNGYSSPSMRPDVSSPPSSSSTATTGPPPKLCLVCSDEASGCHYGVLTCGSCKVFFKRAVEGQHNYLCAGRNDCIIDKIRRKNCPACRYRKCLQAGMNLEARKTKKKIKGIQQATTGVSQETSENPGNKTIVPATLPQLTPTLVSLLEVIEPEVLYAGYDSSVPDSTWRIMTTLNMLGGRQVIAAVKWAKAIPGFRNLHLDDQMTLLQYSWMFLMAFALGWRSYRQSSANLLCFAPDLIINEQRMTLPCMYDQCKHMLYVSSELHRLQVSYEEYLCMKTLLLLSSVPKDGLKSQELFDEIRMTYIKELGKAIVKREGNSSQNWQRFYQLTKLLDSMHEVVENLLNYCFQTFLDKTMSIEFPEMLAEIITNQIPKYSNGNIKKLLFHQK

Cc1cc(N)c(S(=O)(=O)O)cc1Cl
inactive: Potency [1] | Potency [2] | Potency [3] | Potency [4] | Potency [5] | Potency [6] | Potency [7] | Potency [8] | Potency [9] | outcome [10] | Potency [11] | outcome [12] | Potency [13] | Potency [14] | Potency [15] | Potency [16] | Potency [17]

COc1cc(/C=C/C(=O)O[C@H]2CC[C@]34C[C@]35CC[C@]3(C)[C@@H]([C@H](C)CCC=C(C)C)CC[C@@]3(C)[C@@H]5CC[C@H]4C2(C)C)ccc1O
active: Potency [1] 7.5 µM | Potency [2] 7.5 µM | Potency [19, 21] 1.51 µM [inconclusive]
inactive: Potency [3] | Potency [4] | Potency [18] | Potency [6] | Potency [7] | Potency [8] | Potency [9] | outcome [10] | Potency [11] | outcome [12] | Potency [13] | Potency [14] | Potency [15] | Potency [17] | Potency [20]

CS(=O)(=O)CCNCc1ccc(-c2ccc3ncnc(Nc4ccc(OCc5cccc(F)c5)c(Cl)c4)c3c2)o1
inactive: Potency [1] | Potency [2] | Potency [3] | Potency [4] | Potency [18] | Potency [5] | Potency [6] | Potency [7] | Potency [8] | Potency [9] | outcome [10] | Potency [11] | outcome [12] | Potency [13] | Potency [14] | Potency [15] | Potency [16] | Potency [17]

O=C(Nc1cccc(C(F)(F)F)c1)c1cc(Br)cc(Br)c1O
inactive: Potency [2] | Potency [6] | Potency [8] | Potency [9] | outcome [10] | Potency [11] | outcome [12] | Potency [13] | Potency [14] | Potency [15] | Potency [16] | Potency [17] | activation ([19]; at 62.4 µM (top of the series)) 10.1%
active: Potency [1] 5.31 µM and 1.72 µM | Potency [3] 473 nM and 686 nM | Potency [4] 13.3 µM | Potency [5] 335 nM and 109 nM | activation [19, 21] 9.27% [inconclusive]

CC(C)=CCOc1ccc(/C=C/C(=O)c2ccc(OCC=C(C)C)cc2OCC(=O)O)cc1
inactive: Potency [2] | Potency [4] | Potency [18] | Potency [6] | Potency [8] | Potency [9] | outcome [10] | Potency [11] | outcome [12] | Potency [13] | Potency [14] | Potency [15] | Potency [16] | Potency [17] | Potency [19, 21]
active: Potency [1] 13.3 µM | Potency [3] 10.6 µM | Potency [5] 23.7 µM | Potency [20] 7.56 µM

N=C1N=C(N)c2cc3ccccc3cc21
inactive: Potency [4] | Potency [18] | Potency [6] | Potency [7] | Potency [9] | outcome [10] | outcome [12] | Potency [13] | Potency [14] | Potency [16]
active: Potency [1] 9.69 µM | Potency [2] 19.3 µM | Potency [3] 12.2 µM | Potency [5] 3.06 µM | Potency [8] 35.5 µM [fluorescent] | Potency [11] 31.6 µM | Potency [15] 28.2 µM [fluorescent] | Potency [17] 38.7 µM [fluorescent]

CCOC(=O)/C=C(C)/C=C/C=C(C)/C=C/c1c(C)cc(OC)c(C)c1C
active: Potency [1] 21.1 µM
inactive: Potency [2] | Potency [3] | Potency [4] | Potency [18] | Potency [6] | Potency [7] | Potency [8] | outcome [10] | Potency [11] | outcome [12] | Potency [13] | Potency [14] | Potency [15] | Potency [16] | Potency [17] | Potency [20]

c1ccc(CSCc2ccccc2)cc1
inactive: Potency [1] | Potency [2] | Potency [3] | Potency [4] | Potency [18] | Potency [6] | Potency [8] | Potency [9] | outcome [10] | Potency [11] | outcome [12] | Potency [13] | Potency [14] | Potency [15] | Potency [17] | Potency [19, 21]
active: Potency [5] 43.1 µM

Cc1c(C)c2c(c(C)c1O)CCC(C)(COc1ccc(CC3SC(=O)NC3=O)cc1)O2 (centres undefined)
active: Potency [1] 29.8 µM and 54.5 µM | Potency [3] 29.8 µM and 61.1 µM | Potency [5] 9.44 µM and 10.9 µM
inactive: Potency [2] | Potency [4] | Potency [18] | Potency [6] | Potency [8] | Potency [9] | outcome [10] | Potency [11] | outcome [12] | Potency [13] | Potency [14] | Potency [15] | Potency [16] | Potency [17]

CCN1/C(=C/C=C/c2sc3ccccc3[n+]2CC)Sc2ccccc21
active: Potency [1] 15 µM | Potency [3] 16.8 µM | Potency [4] 10.6 µM | Potency [6] 12.6 µM | Potency [9] 11.2 µM [fluorescent] | Potency [13] 11.2 µM [fluorescent] | Potency [14] 14.1 µM [fluorescent]
inactive: Potency [2] | Potency [18] | Potency [7] | Potency [8] | outcome [10] | Potency [11] | outcome [12] | Potency [15] | Potency [16] | Potency [17]

CSc1ccc(C(=O)c2[nH]c(=O)[nH]c2C)cc1
inactive: Potency [1] | Potency [2] | Potency [3] | Potency [4] | Potency [18] | Potency [5] | Potency [6] | Potency [7] | Potency [8] | Potency [9] | outcome [10] | Potency [11] | outcome [12] | Potency [13] | Potency [14] | Potency [15] | Potency [16] | Potency [17]

Reference: PubChem BioAssay (Tox21)
